Where “and” joins values, the source holds several entries; their conditions need not be identical. Equal values may be shown once. Results filed as inconclusive are left out. A call without a number means that no potency is given here. Calls of active or inactive are those of the source. Calls follow the shape of the dose curve; as a rule, active = well fitted cell-killing curve with a large enough effect; inconclusive = small, poorly fitted or top-dose-only effect; inactive = no such curve, though single readings can be large or run the other way.
Potency is read from the fitted curve at half-maximal effect.

This experiment is described as follows: qHTS of pediatric cancer cell lines to identify multiple opportunities for drug repurposing: Primary screen for A673 cells (AID 1347092). Also: nearly all actives have a fitted effect of over 45% in size. The conditions noted are these: A673 Ewing sarcoma viability, CellTiter-Glo ATP luminescence, 48 h; series mostly up to 46 µM. A digest of the protocol: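 Cell viability of A673 measured by CellTiter-Glo ATP luminescence after 48 hours compound exposure. Dilution series spanned 0.78 nM to 46 µM (MIPE, 11-point) or 0.59 nM to 46 µM (NPC, 8-point); bortezomib 2.3 uM positive control.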
(In general: qHTS replaces the single test concentration by a dilution series.)
Take `CCCOc1ccc2nc(NC(=O)OC)[nH]c2c1`: the Potency is 33.5 nM (active) and 11.8 nM (active).

As to `CCc1nc(N)nc(N)c1-c1ccc(Cl)cc1`, the Potency is 10.6 µM (active) and 14.8 µM (active).

With `O=c1oc2cc(O)ccc2s1`, the Potency is 9.35 µM (active).

In the case of `CCOC(=O)C1=C[C@@H](OC(CC)CC)[C@H](NC(C)=O)[C@@H](N)C1`, the Potency entry is “inactive”.

As to `CN(C)C(=O)[C@H](O)[C@H](Cc1ccccc1)NC(=O)c1cc2cc(Cl)ccc2[nH]1`, the Potency is 5.9 µM (active).

Consider `Cc1cccc(-c2[nH]ncc2-c2ccc3ncccc3n2)n1`, for which the Potency result is “inactive”.

For the compound `Cc1nccn1CC1CCc2c(c3ccccc3n2C)C1=O` (stereo not drawn), the Potency entry was “inactive”.

`Cc1cc(O)c2c(c1)C(=O)c1cc(O)cc(O)c1C2=O`: the Potency entry was “inactive”.

Turning to `N=C(N=C(N)N)N1CCOCC1`, the Potency entry is “inactive”.

As to `Nc1nc(N)c(N=O)c(OCC2CCCCC2)n1`, the Potency is 7.43 µM (active).

For the compound `CCC(C)(Oc1ccc(C2(c3ccc(OC(C)(CC)C(=O)O)cc3)CCCCC2)cc1)C(=O)O` (stereo not drawn), the Potency entry was “inactive”.

On to `Cc1nc(-c2ccc(OCC(C)C)c(C#N)c2)sc1C(=O)O`, for which the Potency result was “inactive”.

On to `Cn1c(NCCN(CCO)CCCc2ccc([N+](=O)[O-])cc2)cc(=O)n(C)c1=O`, for which the Potency result is “inactive”.

As for `C=C(c1ccc(C(=O)O)cc1)c1cc2c(cc1C)C(C)(C)CCC2(C)C`, the Potency entry was “inactive”.

Consider `Cc1c(OCC(F)(F)F)ccnc1CS(=O)c1nc2ccccc2[nH]1` (stereo not drawn), for which the Potency result was “inactive”.

`S=c1nc[nH]c2nc[nH]c12`: the Potency is 1.33 µM (active).

For `CN(C)[C@@H](CCOc1cccc2ccccc12)c1ccccc1`, the Potency result was “inactive”.

As to `O=C1c2c(O)cc(O)cc2OC(c2ccc(O)c(O)c2)C1O` (stereo not drawn), the Potency result is “inactive”.

Values taken from PubChem BioAssay (NCATS).
